Results on 40 molecules are retold here after PubChem BioAssay (Tox21).

Results filed as inconclusive are left out. Where a call stands in place of a potency, no number is given. Some compounds were tested as several samples or in several runs, with calls that do not always agree. Calls of active or inactive are those of the source. Calls come from the whole dose curve; as a rule, active = well fitted activation curve with a large enough effect in the repeat runs; inconclusive = weak or mixed curves; inactive = flat fitted curve, though single readings scatter.
Potency is the fitted concentration of half-maximal effect.

A short description of the experiment: A CellTox Green Cytotoxicity Assay to monitor cytotoxicity in HepG2 cells - 40 hour (AID 1224879). Note: nearly all actives have a fitted effect of over 40% in size. As to conditions: CellTox Green fluorescence; series mostly up to 76.8 µM. The source says: National Center for Advancing Translational Sciences [NCATS]
NIH Chemical Genomics Center [NCGC]
U.S. Environmental Protection Agency [EPA]
National Institutes of Environmental Health Sciences [NIEHS]
National Toxicology Program [NTP]
Cell-based models are critical for drug discovery. Determining the natural cytotoxic effects resulting from test compounds is an essential research activity. A CellTox Green Cytotoxicity Assay to monitor cytotoxicity in real time of continues cell culture during 40 hours of the compound treatment was used to screen Tox21 10K library compounds in HepG2 cells. CellTox Green Cytotoxicity Assay is a nonlytic, homogeneous, biofluorescent method to measure cytotoxicity in cell culture after experimental manipulation. The assay system uses a proprietary asymmetric cyanine dye that is excluded from viable cells but preferentially stains the dead cell's DNA. […] Viable cells produce no appreciable increases in fluorescence. Therefore, the fluorescence signal produced by the binding interaction with dead cell DNA is proportional to cytotoxicity.
The mixture of HepG2 cell suspension and reagents were dispensed at 600cells/6 ul/well in 1536-well tissue culture treated black solid bottom plates using a Multidrop dispenser. After the assay plates were incubated at a 37 C/5% CO2 incubator for 5 hours, 23 nL of compounds dissolved in DMSO, positive and negative controls was transferred to the assay plate by a pintool work station. The plates were incubated at 37 C for 40 hours. The fluorescence intensity were measured at 0h, 8h, 16h, 24h, 32h and 40h time points using ViewLux plate reader during compound treatment.
Regarding `CCOP(=S)(OCC)Oc1cnc2ccccc2n1`, the Potency entry is “inactive”.
The figure for `c1ccc(-c2ccccc2)cc1` is 49.4 µM (active) and inactive.
On to `Cc1ccccc1O`, for which the Potency entry is “inactive”.
The entry for `CNC(=O)Oc1ccccc1OC(C)C` is “inactive”; for `C#CCN(C)[C@H](C)Cc1ccccc1` it is “inactive”; for `Oc1ccccc1Cl` it is “inactive”.
On to `Cc1cccc([N+](=O)[O-])c1`, for which the Potency result was “inactive”.
Consider `CCC[N+](=O)[O-]`, for which the Potency was 24.1 µM (active) and inactive.
The entry for `CCC[CH2][Sn]([Cl])([Cl])[Cl]` is “inactive”; for `O=Cc1cccc(Oc2ccccc2)c1` it is “inactive”.
With `COP(N)(=O)SC` (stereo not given) the entry was “inactive”; with `CCNc1nc(NC(C)(C)C)nc(SC)n1`, “inactive”; with `CC(C)NC(=O)N1CC(=O)N(c2cc(Cl)cc(Cl)c2)C1=O`, “inactive”.
With `CCNc1nc(NC(C)C)nc(SC)n1` the entry was “inactive”; with `CCOC(=O)c1ccccc1C(=O)OCC`, “inactive”; with `CCN(CC)c1ccccc1`, “inactive”.
Regarding `Cc1[nH]c(=O)n(C(C)(C)C)c(=O)c1Cl`, the Potency result was “inactive”.
With `[O-][Cl+2]([O-])O` the entry was “inactive”; with `O=c1n(Cl)c(=O)n(Cl)c(=O)n1Cl`, “inactive”; with `O=[N+]([O-])c1ccccc1`, “inactive”.
The entry for `CC1OC(C)OC(C)O1` (stereo not given) is “inactive”; for `CC(C)OC(=O)Nc1cccc(Cl)c1` it is “inactive”.
With `CN(C)CCO` the entry was “inactive”; with `Nc1ccc(Oc2ccc(N)cc2)cc1`, “inactive”; with `O=S(=O)(c1ccc(O)cc1)c1ccc(O)cc1`, “inactive”.
As for `CC(Oc1ccc(Cl)cc1Cl)C(=O)O` (stereo not given), the Potency entry was “inactive”.
As for `NCC(O)c1ccc(O)cc1` (stereo not given), the Potency result is “inactive”.
The entry for `O=NN1CCCCCCC1` is “inactive”; for `CCc1cccc(C)c1N(C(=O)CCl)C(C)COC` (stereo not given) it is “inactive”; for `Nc1ccccc1C(=O)O` it is “inactive”.
With `Cc1cc(Cl)ccc1O` the entry was “inactive”.
With `Cc1ccc([N+](=O)[O-])cc1C` the entry was “inactive”; with `[N-]=[N+]=[N-]`, “inactive”.
For `CC(C)C#N`, the Potency result is “inactive”.
With `CC(C)(Cl)Cl` the entry was “inactive”; with `CC1C=[C-]C=C1.[C-]#[O+].[C-]#[O+].[C-]#[O+].[Mn]`, “inactive”; with `C#CC(C)(C)NC(=O)c1cc(Cl)cc(Cl)c1`, “inactive”.
With `O=NN1CCCC1` the figure was 57.5 µM (active) and inactive.
On to `CN(N=O)c1ccccc1`, for which the Potency entry was “inactive”.
With `Cn1cc(-c2ccccc2)c(=O)c(-c2cccc(C(F)(F)F)c2)c1`, the Potency entry is “inactive”.
